Screen size: about 69,000 compounds; about 8,600 (12%) showed an effect of 50% or more. The sample as a whole holds a higher share of strong results than the screen did.

The experiment deals with Plasmodium berghei. The experiment in a line: Screen against P. berghei liver stage (PbLuc), transformed with Luciferase, at 10uM. The following applies: tested at 10 uM. The experiment is classed as functional, HepG2.
`COCCOCC(=O)Nc1nc2c(OC)cc(F)cc2s1`: the INHIBITION was 7.65%.

Turning to `Cc1nc(C)n(C2CCCN(C(=O)c3c(C)nn4cccnc34)C2)n1` (stereo not drawn), the INHIBITION was 26.4%. For the compound `O=C(CN1CCCS1(=O)=O)Nc1cccc(COC2CCCCC2)c1`, the INHIBITION is 55.5%. With `Cc1cccc(C2(C(=O)NC(C)Cn3ccnc3)CC2)c1` (stereo not drawn), the INHIBITION was 35.9%.

In the case of `CNc1cncc(C2CCCN2Cc2cccc(C)n2)n1` (stereo not drawn), the INHIBITION was 45.6%. Regarding `Cc1nc(C)n(CC2CN(Cc3cc(C#N)ccc3F)CCO2)n1` (stereo not drawn), the INHIBITION stood at 51.1%. Consider `CC(C)c1ccc(OCCNC(=O)N2CCS(=O)(=O)CC2)cc1`, for which the INHIBITION is on record as -12.21%. On to `Cc1ccc(-c2ccnc(N3CCC4(CC3)CNC(=O)C4)n2)c(C)n1`, for which the INHIBITION is given as 68.9%. To `Cc1n[nH]c(C2CN(C(=O)c3cc4c(s3)CCCC4)CCO2)n1` (stereo not drawn) belongs -1.14%; to `CCn1cc2c(n1)CN(Cc1ccncc1)CC2COCC1CC1` (stereo not drawn), 40.9%. On to `O=C(Nc1cccnc1)[C@H]1C[C@H]2CN(C(=O)NC3CCCC3)C[C@@H]1O2`, for which the INHIBITION came out at 9.67%. Under `O=C(c1cccnc1)N1CCSCC1` stands 35.7%; under `COCC1CCCCN1C(=O)c1cc(Cn2ccc3ccccc32)[nH]n1` (stereo not drawn), -14.9%. To `Cc1nn(C)c(N(C)C)c1CNCc1cccnc1` belongs 40.7%; to `O=c1c2cnc(N3CCCCC3)nc2ccn1-c1ccccc1F`, -2.04%. `CC(Cc1cccc(F)c1)NCc1cnc(N2CCN(C)CC2)nc1` (stereo not drawn): the INHIBITION is recorded as 23.2%. As for `Cc1cccc2[nH]cc(CC(=O)N3CCC(Nc4cccnn4)CC3)c12`, the INHIBITION came to 24%. Take `OCCN1CCCC(c2nccnc2Oc2ccccc2)C1` (stereo not drawn): the INHIBITION is recorded as -3.31%. Regarding `CC(C)N1CCC2(CCCN(c3nccc(C(F)(F)F)n3)C2)CC1`, the INHIBITION turned out to be -12.2%. `NC(=O)Nc1ccc(C(=O)NCCn2cccc2)cc1`: the INHIBITION is recorded as 57.1%. `COCCC(=O)N1CCCC1c1csc(Nc2ccccn2)n1` (stereo not drawn): the INHIBITION was found to be 30.8%.

`CC(C)(C)CC(=O)NS(=O)(=O)c1ccc(F)cc1C(F)(F)F`: the INHIBITION is -15.5%. For `CC(=O)N1C[C@@H](F)[C@@H](OCc2nc3ccccc3o2)C1`, the INHIBITION came out at -15.6%. Under `CSCc1cccc(S(=O)(=O)NCCCN2CCOCC2)c1` stands 18.5%; under `CC(C)(C)n1cc(C(=O)N2CCN(Cc3cccnc3)CC2)cn1`, -39.67%; under `O=C(O)COc1ccccc1CN1CCCC1c1cnccn1` (stereo not drawn), 47.2%. For `CCNc1cc2c(nn1)CCN(C(=O)c1ccnc(-n3ccnc3)c1)C2`, the INHIBITION was found to be 54.15%. In the case of `CC(C)SCC(=O)N1CCCn2nc(C(=O)Nc3ccccc3)cc2C1`, the INHIBITION stood at -59.9%. With `CCC[C@@H]1CN(Cc2ccc(N(C)C)nc2)C[C@H]1N(C)C`, the INHIBITION is listed as 36.5%.

Regarding `CN(C)C(=O)CCCS(=O)(=O)Cc1cc(Cl)c2c(c1)OCCO2`, the INHIBITION amounted to 31.9%. Under `CSc1cccc(CN(C)C(=O)Cn2ncc(N3CCCC3)cc2=O)c1` stands 25.1%; under `Cc1noc(C)c1CN1C(=O)[C@@H]2CC[C@H]1CN(Cc1ccc(Cl)cc1)C2`, -48.1%; under `Nc1nc2c(c(N3CCSCC3)n1)CCN(Cc1ccccn1)CC2`, 66.5%. For the compound `CCSCCNc1cc(C)nc2c(C)c(C)nn12`, the INHIBITION is listed as 39.9%. Regarding `CN(C)C(=O)CO[C@H]1CN(Cc2ccsc2)[C@@H]2COC[C@H]12`, the INHIBITION is given as -0.284%. As to `CCn1cncc1CNc1ccc(-c2nc(CC(C)C)no2)cn1`, the INHIBITION worked out at 52%. `C[C@H]1CN(C(=O)c2ccoc2)C[C@@]12CCN(CCN(C)C)C2=O`: the INHIBITION turned out to be -80%. Take `Cc1ccc(-n2cccn2)cc1S(=O)(=O)N1C[C@H](C2CC2)[C@@H](N)C1`: the INHIBITION is on record as 59.5%.

`COC(=O)CC(c1ccc(OC)c(O)c1)c1oc(C)cc(=O)c1O` (stereo not drawn): the INHIBITION is 3.31%.

In the case of `c1cnn(CC2CN(Cc3csc(C4CCCCC4)n3)CCO2)c1` (stereo not drawn), the INHIBITION was found to be 64.8%. As to `Cc1cc(=O)[nH]c(SCC(=O)N(C)CC2Cc3ccccc3CN2C)n1` (stereo not drawn), the INHIBITION amounted to 50.2%. With `O=C(N[C@H]1CCCC[C@@H]1O)c1ccc(-c2nc3ccccc3[nH]2)cc1`, the INHIBITION is given as 14.5%.

`CS(=O)(=O)N1CCOCC12CCN(Cc1ccoc1)CC2`: the INHIBITION came to 34.5%. With `CC1CN(C)CCN1C(=O)c1cccn1Cc1ccncc1` (stereo not drawn), the INHIBITION stood at 8.08%.

Regarding `c1ccc(-c2nc(CN3CCCC3Cn3cccn3)no2)cc1` (stereo not drawn), the INHIBITION was 44.3%. Consider `COc1cccc(CN2CCC(CO)(Cc3ccc(Cl)cc3)CC2)c1O`, for which the INHIBITION came to 85.4%.

For the compound `Cc1ccnc(OC[C@]23COC[C@H]2CN(C(=O)Cc2ccsc2)C3)n1`, the INHIBITION was -39.9%. For `CN(C(=O)c1ccc(C#N)cc1)c1nnc(C2CCOC2)s1` (stereo not drawn), the INHIBITION is on record as -0.585%.

As for `O=C(c1ccccc1)N1CC[C@H]2C[C@H](c3nnc(C4CC4)o3)O[C@@H]2C1`, the INHIBITION was determined as 38.5%. Take `CSc1cccc(CN2CCC(CCC(=O)NC3CC3)CC2)c1`: the INHIBITION was 35.4%.

Turning to `CN(CC(=O)NCC(F)(F)F)Cc1cccc2c1OCCO2`, the INHIBITION stood at 44.7%. Consider `Cn1nnc2c(N3CC(C(=O)NCc4ccccc4F)C3)ncnc21`, for which the INHIBITION is on record as 15.7%.

For `Cc1cc(CNC2(CO)CCOCC2)ccc1Br`, the INHIBITION is given as 18.6%. On to `CCn1nnc2c1C(COC)CN(Cc1ccco1)C2` (stereo not drawn), for which the INHIBITION is -30.1%. To `Cc1nc(CN2C[C@@H]3CCCO[C@@H]3[C@H](NC(=O)CC3CC3)C2)cs1` belongs 47.9%. On to `Cn1nc(-c2ccc(F)cc2)cc1C(=O)NCCn1ccnc1`, for which the INHIBITION is -0.232%.

Regarding `Cc1cnn(CC2CCCCN2C(=O)c2ccc3[nH]c(=O)[nH]c3c2)c1` (stereo not drawn), the INHIBITION came out at 39.2%. With `Cc1noc(C)c1C(C)C(=O)N1CCCN(Cc2cscn2)CC1` (stereo not drawn), the INHIBITION is recorded as 21.08%. Under `CC(C)OCCCNC(=O)CS(=O)(=O)Cc1ccc(C(C)(C)C)cc1` stands -27.8%; under `CC(C)C[C@H](Nc1nc(C2CCCC2)nc2c1cnn2C)C(N)=O`, 61%. Under `Cc1nc(C)n(CC2CCCN2CCC(=O)NC2CCCC2)n1` (stereo not drawn) stands -38.7%; under `Cc1ccc(C(=O)N2C[C@H]3CC[C@@H](C2)N(CC2CCC2)C3)s1`, -26.4%. To `COc1ccc(-n2cc3[nH]c(=O)[nH]n3c2=O)cc1` belongs 3.68%. Turning to `COCCN1C[C@H]2CCN(c3ncccn3)CC[C@H]2S1(=O)=O`, the INHIBITION is on record as 82.9%.

In the case of `CN(C)S(=O)(=O)N(Cc1cscn1)c1ccccc1`, the INHIBITION is reported as 62.4%. As to `Cc1noc(C)c1CN1CCCC2(C1)CN(Cc1nccn1C)CCO2` (stereo not drawn), the INHIBITION amounted to 10%. Consider `CCN(Cc1ccc2c(c1)OCCO2)C(=O)NCCc1cnn(C)c1`, for which the INHIBITION was determined as 8.15%. As for `CC(C)(CO)Nc1c(NCc2ccncc2)c(=O)c1=O`, the INHIBITION is 32.8%. To `COc1c(C)cc(CNCc2ccnc(N3CCOCC3)c2)cc1C` belongs 28.8%.

As for `CC(C)(O)C1CCCN(C(=O)Nc2nc(-c3ccccc3)ns2)C1` (stereo not drawn), the INHIBITION stood at -62.8%.

Take `Cc1cccc(CN2CCc3[nH]nc(C(=O)N4CCOCC4)c3C2)n1`: the INHIBITION is listed as 65.9%. On to `Cc1noc(C)c1C(=O)N(C)C(C)c1ccncc1` (stereo not drawn), for which the INHIBITION was determined as 17.5%.

For the compound `CCc1ccc(C(C)NC(=O)c2ccc(CS(C)(=O)=O)o2)cc1` (stereo not drawn), the INHIBITION was determined as 50.8%.

(Values after ChEMBL document CHEMBL4513216, “Probing the Open Global Health Chemical Diversity Library for Multistage-Active Starting Points for Next-Generation Antimalarials” (ACS Infect Dis, 2020).)
